# From the supplement of paper PMC6555819
# How the values were obtained:
# Assay in all cases: PBM binding z-score (relative to random genomic background probes); higher = stronger binding; sequences stand for … in GC…GCGATTGACAGCGTAGAATGAAGG
# [1] = test system: FXR:RXRa (NR concentration 270 nM, RXRa partner concentration 90 nM)
# In short: (§1)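 The probes on custom Agilent 4×180K protein-binding microarrays were double-stranded, with 34-nt variable regions bearing direct-repeat seeds, single-nucleotide variants, half-site ablations and random human genomic background sequences. Incubation lasted 1 h with ligand-free nuclear receptor dimers in PBS pH 7.4, 2% milk, 0.02% Triton X-100, 1 mM DTT, 0.2 mg/mL BSA and 0.4 mg/ml salmon testes DNA. Antibodies against each partner (one per run) detected bound dimers, and fluorescence scans were regression-normalized. Binding z-scores take the random background probes as reference.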
# [2] = test system: LXRa:RXRa (NR concentration 270 nM, RXRa partner concentration 90 nM)
# In short: as §1
# [3] = test system: LXRa homodimer (NR concentration 270 nM)
# In short: as §1
# [4] = test system: LXRb:RXRa (NR concentration 270 nM, RXRa partner concentration 90 nM)
# In short: as §1
# [5] = test system: LXRb homodimer (NR concentration 270 nM)
# In short: as §1
# [6] = test system: PPARa:RXRa (NR concentration 270 nM, RXRa partner concentration 90 nM)
# In short: as §1
# [7] = test system: PPARg:RXRa (NR concentration 180 nM, RXRa partner concentration 90 nM)
# In short: as §1
# [8] = test system: PPARg:RXRa 270nM:90nM, anti-RXR (NR concentration 270 nM, RXRa partner concentration 90 nM)
# In short: as §1
# [9] = test system: PPARg:RXRa 30nM:10nM, anti-RXR (NR concentration 30 nM, RXRa partner concentration 10 nM)
# In short: as §1
# [10] = test system: PPARg:RXRa 90nM:30nM, anti-RXR (NR concentration 90 nM, RXRa partner concentration 30 nM)
# In short: as §1
# [11] = test system: PPARg:RXRa DBDmut IVT, anti-RXR (DBD mutation: RXRa K156A/R161A, NR concentration 270 nM, RXRa partner concentration 90 nM)
# In short: as §1
# [12] = test system: PPARg:RXRa IVT, anti-PPARg (NR concentration 270 nM, RXRa partner concentration 90 nM)
# In short: as §1
# [13] = test system: PPARg DBDmut:RXRa IVT, anti-PPARg (DBD mutation: PPARg1 K132A/R137A, NR concentration 270 nM, RXRa partner concentration 90 nM)
# In short: as §1
# [14] = test system: PPARg DBDmut IVT, anti-PPARg (DBD mutation: PPARg1 K132A/R137A, NR concentration 270 nM)
# In short: as §1
# [15] = test system: PPARg homodimer (NR concentration 180 nM)
# In short: as §1
# [16] = test system: PXR:RXRa (NR concentration 270 nM, RXRa partner concentration 90 nM)
# In short: as §1
# [17] = test system: PXR homodimer (NR concentration 270 nM)
# In short: as §1
# [18] = test system: RARa:RXR (NR concentration 270 nM, RXRa partner concentration 90 nM)
# In short: as §1
# [19] = test system: RARa homodimer (NR concentration 270 nM)
# In short: as §1
# [20] = test system: RARb:RXRa (NR concentration 270 nM, RXRa partner concentration 90 nM)
# In short: as §1
Sequence,PBM binding z-score [1],PBM binding z-score [2],PBM binding z-score [3],PBM binding z-score [4],PBM binding z-score [5],PBM binding z-score [6],PBM binding z-score [7],PBM binding z-score [8],PBM binding z-score [9],PBM binding z-score [10],PBM binding z-score [11],PBM binding z-score [12],PBM binding z-score [13],PBM binding z-score [14],PBM binding z-score [15],PBM binding z-score [16],PBM binding z-score [17],PBM binding z-score [18],PBM binding z-score [19],PBM binding z-score [20]
GCTTGTAGATCAAGGTTAAGAGAGACTAAGCTAA,-0.00904,0.508,-0.353,0.119,-0.894,1.36,0.796,2.03,0.342,1.44,1.35,1.01,0.118,-0.183,0.193,0.187,-0.0843,0.668,-0.213,0.688
TAGCCTAGGTCATGGTCCAGTATACCACGCGAAC,3.98,3.17,0.367,2.57,-0.0302,3.96,3.3,3.12,0.835,1.94,2,3.39,0.0262,-0.185,0.886,1.64,-0.02,2.35,-0.386,3.78
TCTAGTTCGTCAAAGGTCACACACTCGAAATGCG,6.15,6.02,4.48,5.55,1.9,5.99,5.62,6.47,5.73,6.28,2.89,3.87,2.7,1.85,3.82,6.15,2.25,6.52,3.27,5.24
GCGACCGGGGCAAAGCAGGTTACCATAAGGTTGG,0.264,0.812,-0.366,0.0322,-1.28,1.42,0.709,0.611,-0.666,-0.143,1.27,1.24,-1.18,-1.17,0.243,0.857,-0.433,1.31,-0.661,1.65
GGAACGAGGGCAAAGTTGATAGAATCTGTCGACG,1.44,1.1,-0.584,1.01,-0.45,4.17,6.84,7.15,6.22,7.35,4.01,4.36,0.353,-0.207,0.397,1.25,0.121,1.74,-0.438,2.32
ATCTCTAGGTAACAAGTCCAGTGAAAGAGAGGAC,0.652,0.256,0.362,0.148,0.685,0.632,1.2,1.71,0.317,1.45,3.01,2.6,0.767,1.29,0.367,0.433,0.215,0.195,0.924,0.473
TTACCAAGGAGAGCTGAGGTCGTTGATCCAACTC,0.524,-0.0675,-0.298,0.248,-1.1,0.632,-0.233,0.453,0.297,0.316,-0.667,-0.449,-0.504,-0.387,0.217,1.29,0.364,0.846,-0.664,0.145
